Experimental data from publication PMC4552634, “A New Set of Chemical Starting Points with Plasmodium falciparum Transmission-Blocking Potential for Antimalarial Drug Discovery” (PLoS ONE, 2015).
Like-named read-outs stand apart in the source and are kept apart here. The whole screen tested about 13,000 compounds, of which about 3,200 (25%) showed an effect of 50% or more. Some of the results follow.

Test system: P. falciparum stage V gametocytes
Design: BacTiter-Glo ATP luminescence viability of purified stage V gametocytes in 384-well plates, per cent inhibition versus DMSO
Conditions: 48 h, 5 µM, inhibitor

SMILES: Cc1cc(NC(=O)c2ccc(-c3ccccc3)cc2)no1 [TCMDC-123478]
- % Inhibition: 45.67%

SMILES: O=C(Nc1ccccc1Cl)NC1CCC(CN2CCC(c3c[nH]c4ccccc34)CC2)CC1 (stereo not shown) [TCMDC-140196]
- % Inhibition (% Inhibition): 17.3%

SMILES: FC(F)(F)c1ccc(NC(=S)NC2CCC(CN3CCC(c4c[nH]c5ccccc45)CC3)CC2)cc1 (stereo not shown) [TCMDC-140178]
- % Inhibition (% Inhibition): 78.37%

SMILES: O=C(NC1CCC(CN2CCC(c3c[nH]c4ccccc34)CC2)CC1)c1cc(-c2cccc(Cl)c2)n(-c2ccc(Cl)cc2Cl)n1 (stereo not shown) [TCMDC-140353]
- % Inhibition: -7.21%

SMILES: CC(C)(C)OC(=O)Nc1cccc(-c2csc(N=C(N)N)n2)c1 [TCMDC-139458]
- % Inhibition: -7.948%

SMILES: NC(=O)C1CCN(Cc2ccc(-c3cccc(-c4nc5ccc(F)cc5[nH]4)c3)cc2)CC1 [TCMDC-132689]
- % Inhibition: -35.18%

SMILES: C=CCOC(=O)N1CCC(CNCc2cccc(-c3cccc(-c4nc5cccc(C)c5[nH]4)c3)c2)C1.O=C(O)C(F)(F)F (stereo not shown) [TCMDC-133038]
- % Inhibition: -20.08%

SMILES: O=C(NCC1CCC(C(=O)NCc2cccc3ccccc23)CC1)c1ccc(O)c(-c2ccc(Cl)c(Cl)c2)c1 (stereo not shown) [TCMDC-140895]
- % Inhibition: -0.9635%

SMILES: O=C(NCCCCN1CCC(c2cccc3ccccc23)CC1)c1ccc(-c2ccc(C(F)(F)F)cn2)cc1 [TCMDC-138570]
- % Inhibition: -25.01%

SMILES: CC(=O)c1ccc(NC(=O)Nc2ccc3nccc(N4CCN(C)CC4)c3c2)cc1 [TCMDC-139331]
- % Inhibition: -18.7%

SMILES: COc1ccc(-c2cccc(CNC3CCN(CC4Cn5c(=O)ccc6ccc(F)c4c65)CC3)c2)cc1 (stereo not shown) [TCMDC-134414]
- % Inhibition: -11.45%

SMILES: Cc1[nH]c(C)c(-c2ccc(OCc3ccc(OC(F)(F)F)cc3)nc2)c(=O)c1Br [TCMDC-135254]
- % Inhibition: 45.17%

SMILES: Cc1c(S(=O)(=O)Nc2ccc3ccn(CCN(C)C)c3c2)sc2ccc(Cl)cc12 [TCMDC-139126]
- % Inhibition: -31.84%

SMILES: CCN(CC)CCN(Cc1ccc(-c2ccc(C(F)(F)F)cc2)cc1)C(=O)Cn1c(CCc2ccc(F)cc2)nc(=O)c2sccc21 [TCMDC-140779]
- % Inhibition: 90.56%

SMILES: C=C[C@H]1CN(CCCCCCC)CC[C@H]1CC(=O)Nc1cnnc2ccc(OC)cc12 [TCMDC-139791]
- % Inhibition: 45.94%

SMILES: CO/C(=C\C=C\c1cc2cc(Cl)c(Cl)cc2[nH]1)C(=O)NCCCN1CCN(c2ccncc2)CC1 [TCMDC-139184]
- % Inhibition: 16.21%

SMILES: Cc1ncccc1C(=O)Nc1cccc(-c2cccc(-c3nc4ccc(C(F)(F)F)cc4[nH]3)c2)c1 [TCMDC-136860]
- % Inhibition: -20.59%

SMILES: COC(=O)c1ccc2nc(-c3cc(-c4cccc(-c5ccccc5)c4)cnc3N)[nH]c2c1 [TCMDC-135320]
- % Inhibition: -16.97%

SMILES: COc1ccc(NC(=O)Nc2ccc(Nc3nc(C)cc(N4CCCC4)n3)cc2)cc1 [TCMDC-124958]
- % Inhibition: 27.34%

SMILES: FC(F)(F)c1ccc(NC(=S)NC2CCC(CN3CCC(c4c[nH]c5ccccc45)CC3)CC2)cc1 (stereo not shown) [TCMDC-140198]
- % Inhibition (% Inhibition): 109.8%

SMILES: O=C(Nc1ccccc1Cl)NC1CCC(CN2CCC(c3c[nH]c4ccccc34)CC2)CC1 (stereo not shown) [TCMDC-140176]
- % Inhibition (% Inhibition): -4.106%

SMILES: CN(C)CCCOc1ccc(CN2CC[C@H](NC(=O)c3ccc(Cl)c(Cl)c3)C2)c2ccccc12 [TCMDC-140267]
- % Inhibition: 76.67%

SMILES: Cc1cccc2[nH]c(-c3ccc(-c4cccc(CNCc5cccc(N)c5)c4)cc3)nc12 [TCMDC-132934]
- % Inhibition: 83.13%

SMILES: CC(C)c1ccc(C2CCN(CCCCNC(=O)c3ccc(NC(=O)c4ccc(C(F)(F)F)cc4)cc3)CC2)c(O)c1 [TCMDC-138527]
- % Inhibition: 105.5%

SMILES: COc1ccc(CNC2CCN(C)CC2)cc1-c1ccc(S(=O)(=O)NCCN2CCCC2)s1 [TCMDC-132259]
- % Inhibition: 103.7%

SMILES: COc1cccc(-c2cccc(NC(=O)C3CCN(Cc4ccc(O)cc4)CC3)c2)c1 [TCMDC-124692]
- % Inhibition: 72.66%

SMILES: NC1CCN(Cc2cccc(-c3ccc(-c4nc5ccccc5[nH]4)cc3)c2)C1 (stereo not shown) [TCMDC-133846]
- % Inhibition: 28.29%

SMILES: N#CCCN1CCN(Cc2cccc(-c3ccc(-c4nc5ccc(F)cc5[nH]4)cc3)c2)CC1 [TCMDC-133860]
- % Inhibition: -16.76%

SMILES: Clc1cc(Nc2ncnc3sc(C#Cc4ncc[nH]4)cc23)ccc1OCc1ccccn1 [TCMDC-135429]
- % Inhibition: -6.463%

SMILES: CCCNCc1ccc(-c2ccc(CN(CCOC)C(=O)/C=C/c3ccccc3C)cc2)nc1 [TCMDC-141546]
- % Inhibition: 40.67%

SMILES: CC(Cc1ccc(OCCCCOc2ccccc2)cc1)NCCc1ccccc1Cl (stereo not shown) [TCMDC-140019]
- % Inhibition: 97.11%

SMILES: O=C(NC1CCC(CN2CCC(c3c[nH]c4ccccc34)CC2)CC1)c1[nH]c(=O)[nH]c(=O)c1F (stereo not shown) [TCMDC-139889]
- % Inhibition: 14.48%

SMILES: CCN(CCC1(c2ccc(Cl)c(Cl)c2)CN(C(=O)c2cc(OC)c(OC)c(OC)c2)CCO1)C1CC2c3ccccc3CC21 (stereo not shown) [TCMDC-135570]
- % Inhibition: -88.52%

SMILES: O=C(COc1ccccc1)Nn1cnc2ccccc21 [TCMDC-124536]
- % Inhibition: 15.87%
